Consider 66 molecules from PubChem BioAssay AID2551 (National Center for Advancing Translational Sciences (NCATS), 2010).

Among all 310,000 compounds or so, about 17,000 (5.5%) were called active. Where a call stands in place of a potency, no number is given. Another 11% or so got no clear call; they are omitted. Calls come from the whole dose curve; as a rule, active = well fitted inhibition curve with a large enough effect; inconclusive = small, poorly fitted or top-dose-only effect, or effect the other way; inactive = no such curve, though single readings can be large or run the other way. Only a selection was taken, and actives are over-represented in it overall.
Potency is the fitted concentration of half-maximal effect.

This assay deals with Nuclear receptor ROR-gamma (Mus musculus) (UniProt P51450). The assay can be described thus: qHTS for inhibitors of ROR gamma transcriptional activity. Note: nearly all actives have a fitted effect of over 60% in size. The note with it: Drosophila S2 Gal4-RORgamma UAS-luciferase reporter, 20 h; series mostly up to 53.6 µM. In a few lines: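 Read-out: Photinus luciferase luminescence; inhibitors lower reporter signal. Insect Schneider cells with Gal4-ROR gamma fusion under metallothionein promoter, UAS reporter; 700 uM final copper sulfate induction, 20 hr, ambient temperature.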
Sequence of Nuclear receptor ROR-gamma (Mus musculus) (P51450 whole entry, looked up, the tested form may be a part): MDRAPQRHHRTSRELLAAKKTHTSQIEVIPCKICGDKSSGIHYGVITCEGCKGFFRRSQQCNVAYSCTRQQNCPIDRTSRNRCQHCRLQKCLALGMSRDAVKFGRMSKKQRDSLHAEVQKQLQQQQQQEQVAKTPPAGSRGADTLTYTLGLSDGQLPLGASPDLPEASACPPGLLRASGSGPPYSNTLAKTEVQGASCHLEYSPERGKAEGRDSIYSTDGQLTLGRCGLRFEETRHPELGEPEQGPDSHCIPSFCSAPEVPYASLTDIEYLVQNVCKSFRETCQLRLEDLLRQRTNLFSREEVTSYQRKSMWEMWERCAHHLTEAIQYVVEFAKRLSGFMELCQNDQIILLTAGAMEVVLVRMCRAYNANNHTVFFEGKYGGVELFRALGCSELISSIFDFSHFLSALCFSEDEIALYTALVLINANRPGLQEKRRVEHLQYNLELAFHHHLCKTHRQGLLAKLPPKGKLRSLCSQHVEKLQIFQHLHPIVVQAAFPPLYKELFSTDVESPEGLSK
A general note: Quantitative high-throughput screening tests each substance at several concentrations.
Consider `O=c1[nH]nc(CSCc2ccccc2Cl)[nH]1`, for which the Potency result was “inactive”.
For `CC(=O)c1ccc(NC(=O)c2ccc(-n3cncn3)c([N+](=O)[O-])c2)cc1`, the Potency entry was “inactive”.
In the case of `COc1ccc(-c2nc3ccccc3c(=O)n2CCc2ccc(O)cc2)cc1`, the Potency entry is “inactive”.
For the molecule `CCc1ccccc1NC(=S)Nc1cc(OC)c(NC(=O)C(C)C)cc1OC`, the activity change, negative = inhibition is -14.6% [at 1.91 µM] (inactive).
For the molecule `CC(C)CN(Cc1c(O)ccc2c(=O)c(-c3ccccc3)coc12)CC(C)C`, the activity change, negative = inhibition is 27% [at 1.91 µM] (inactive).
As to `CCC(=O)c1ccc(OC(=O)/C=C/c2cc(OC)c(OC)c(OC)c2)cc1`, the Potency entry was “inactive”.
Same read-out and setting: the same measure for `O=S(=O)(ON(c1ccccc1)S(=O)(=O)c1ccccc1)c1ccccc1`: “inactive”.
Consider `COc1cc(/C=C/CO)cc(OC)c1O[C@@H]1O[C@H](CO)[C@@H](O)[C@H](O)[C@H]1O`, for which the Potency result was “inactive”.
In the case of `Cc1ccc(-n2c(-c3ccc(Cl)cc3)n[nH]c2=S)cc1`, the Potency is 3.16 µM (active).
`COc1ccc(C(=O)COC(=O)CNC(=O)c2cccs2)cc1Br`: the Potency result was “inactive”.
Same read-out and setting: the same measure for `CC(C)NC(=S)NN=C1CCCCCCCCCCC1`: 0.447 µM (active); for `COc1ccc(-c2noc(-c3cccc(OC)c3OC)n2)cc1OC`: “inactive”; for `COc1ccc(/C=C(\C#N)C(=O)ONC2=NCCCCC2)cc1`: “inactive”.
For the molecule `CC1=C/C(=N\OS(=O)(=O)c2ccccc2)C=CC1=O`, the Potency was 1.58 µM (active).
Consider `O=C(Nc1cccc(C(F)(F)F)c1)c1cc(Br)cc(Br)c1O`, for which the Potency was 5.01 µM (active).
`O=C(/C=C/c1ccc(Cl)cc1Cl)c1cccnc1`: the Potency is 2.82 µM (active).
With `Cc1n[nH]c(=O)nc1N/N=C/c1cccs1`, the Potency is 5.01 µM (active).
Take `OC1CSc2nc3ccccc3n2C1` (stereo unspecified): the Potency entry is “inactive”.
The same measure, in the same setting: the same measure for `COC(=O)c1ccc2c(=O)n(CC3CCCO3)c(=S)[nH]c2c1` (stereo unspecified): 2.82 µM (active); for `N#C/C(=C/c1ccc(-c2ccccc2[N+](=O)[O-])o1)C(=O)NCCN1CCCCC1`: “inactive”; for `Cc1cc(/C=N/Nc2ccc([N+](=O)[O-])cn2)c(C)n1-c1cccc(C(=O)O)c1`: “inactive”.
Same read-out and setting: the same measure for `S=C(NCc1ccc(Cl)cc1)NC1CCCCC1`: 3.55 µM (active); for `CC(OC(=O)c1ccc2noc(-c3ccccc3)c2c1)C(N)=O` (stereo unspecified): “inactive”.
In the case of `COc1ccc(N2CCN(C(=O)Cn3cnc4sc(C)c(S(=O)(=O)N5CCOCC5)c4c3=O)CC2)cc1`, the Potency entry was “inactive”.
The same measure, in the same setting: the same measure for `CCOc1ccc(S(=O)(=O)Nc2ccc(S(=O)(=O)Nc3cc(OC)ccc3OC)cc2)cc1`: “inactive”; for `COc1cc(OC)cc(-c2nc(=S)n3ccsc3n2)c1`: “inactive”; for `O=C(Nc1cccc(-c2cccc(Cl)c2)c1)C1CCN(C2CCC2)CC1`: “inactive”.
Still for that read-out and setting: the same measure for `CCOC(=O)N1CCN(Cc2nc3cc(NC(C)=O)ccc3n2C)CC1`: “inactive”; for `CCCS(=O)(=O)Nc1ccc(-c2cn3c(n2)SCC3)cc1`: “inactive”.
Still for that read-out and setting: the same measure for `Cc1ccnc(NS(=O)(=O)c2ccc(NC(=O)c3ccc(S(=O)(=O)N4CCOCC4)cc3)cc2)n1`: “inactive”; for `COc1ccc(-n2c(=S)[nH]c3sc4c(c3c2=O)CCc2ccccc2-4)cc1`: 0.447 µM (active); for `CC1=C/C(=N\S(=O)(=O)c2ccccc2)C(C(C)C)=CC1=O`: “inactive”.
Turning to `COc1ccc(S(=O)(=O)Nc2ccc(O)c(Sc3nc4ccccc4s3)c2)cc1`, the activity change, negative = inhibition is 1.49% [at 10 µM] (inactive).
`CC(CN1CCOCC1)OC(=O)c1ccc(Cl)cc1Cl` (stereo unspecified): the Potency result was “inactive”.
On the same count and under the same terms, the same measure for `Cc1nc(=O)c(-c2ccccc2)c(C)n1-c1ccc(Br)cc1`: “inactive”.
Still for that read-out and setting: the same measure for `CC1CCN(C(=S)NC(=O)c2ccccc2Br)CC1`: 0.562 µM (active); for `O=C(N=C1SC2CS(=O)(=O)CC2N1c1cc(Cl)ccc1Cl)C1CC1` (stereo unspecified): “inactive”; for `COC(=O)c1sccc1NC(=O)c1ccc(Cl)cc1`: “inactive”.
The same measure, in the same setting: the same measure for `COc1ccc(C(=O)NCC(=O)N/N=C/c2cccnc2)cc1`: “inactive”; for `Cc1ccnc(NC(=O)CCNS(=O)(=O)c2ccc(C)c(C)c2)c1`: 10 µM (active); for `Cc1ccc(N=Nc2c(C)[nH]n(-c3ccccc3)c2=O)cc1`: “inactive”.
Turning to `CCOC(=O)c1[nH]cnc1C(=O)Nc1ccccc1C`, the Potency was 12.6 µM (active).
Consider `CCCOc1ccc(C(=O)C(CCC(CNCC)C(=O)c2ccc(OCCC)cc2)CNCC)cc1` (stereo unspecified), for which the Potency is 15.8 µM (active).
As for `CCCCCC(O)(CCN1CCCCC1)c1ccccc1` (stereo unspecified), the Potency result is “inactive”.
For `NS(=O)(=O)c1ccc(NC(=S)NC(=O)c2cccnc2)cc1`, the Potency result is “inactive”.
Same read-out and setting: the same measure for `COc1ccccc1NC(=O)c1ccc(N2CC3CC(C2)c2cccc(=O)n2C3)c(NC(=O)c2cccnc2)c1` (stereo unspecified): “inactive”.
Take `COc1cc2c(cc1/C=C1/NC(=O)N(c3ccccc3)C1=O)OCO2`: the Potency entry was “inactive”.
Regarding `CCCC[C@H]1COCCS(=O)(=O)N1Cc1cccc(Cl)c1`, the Potency result is “inactive”.
Still for that read-out and setting: the same measure for `CN1CCC(OC(=O)COc2ccc(Cl)cc2Cl)CC1`: “inactive”.
As for `CC(=O)c1ccc(N2CCN(S(=O)(=O)c3ccc4c(c3)CC(=O)N4C)CC2)cc1`, the Potency entry is “inactive”.
On to `Cc1cc(-c2ccc(/C=N/n3cnnc3)o2)c([N+](=O)[O-])cc1C`, for which the Potency entry is “inactive”.
Consider `CCOc1cc(/C=C2\C(=N)N3N=C(C)SC3=NC2=O)ccc1OCCOc1ccccc1`, for which the activity change, negative = inhibition was 26.8% [at 1.91 µM] (inactive).
As for `Cc1ccc(-c2csc(NC(=O)Cc3cccs3)n2)cc1C`, the Potency result is “inactive”.
Still for that read-out and setting: the same measure for `COc1ccc2cc(S(=O)(=O)Nc3ccccn3)ccc2c1`: “inactive”; for `CCOC(=O)CSc1nc(N2CCOCC2)c2c(c1C#N)CC(C(C)C)OC2` (stereo unspecified): “inactive”.
Still for that read-out and setting: the same measure for `O=C(C[n+]1cc(Br)cc2ccccc21)c1ccc(F)cc1`: “inactive”.
Take `O=C(NCc1ccccc1)C(c1cccnc1)N(C(=O)c1csnn1)c1ccc(F)cc1` (stereo unspecified): the Potency result was “inactive”.
Regarding `CCOc1ccc(N(C(=O)c2snc(C(N)=O)c2N)C(C(=O)NCC2CCCO2)c2c[nH]c3ccccc23)cc1` (stereo unspecified), the Potency result was “inactive”.
Consider `CCOC(=O)c1c(-c2cccc(C)c2)csc1NC(=O)c1c(-c2ccccc2)noc1C`, for which the Potency entry was “inactive”.
The same measure, in the same setting: the same measure for `COc1ccc(/C=C(/NC(=O)c2ccc(C)cc2)c2nc3ccccc3[nH]2)cc1OC`: “inactive”; for `Cc1cc(=O)oc2c3c(cc(OCC(=O)N[C@H](C(=O)O)c4ccccc4)c12)OC(C)(C)CC3`: “inactive”.
Consider `COc1cccc(OCc2cc(C(=O)N3CCN(C(=O)c4ccco4)CC3)no2)c1`, for which the Potency entry was “inactive”.
For the molecule `O=C(NCc1ccccn1)c1cc(Br)ccc1Cl`, the Potency entry was “inactive”.
On to `COc1ccc(COC(=O)c2ccc(Cl)c(S(=O)(=O)N3CCOCC3)c2)cc1F`, for which the Potency result is “inactive”.
Take `Cc1ccc(-c2nc(CSCC(=O)NC3CCN(Cc4ccccc4)CC3)c(C)o2)cc1`: the Potency result was “inactive”.
The same measure, in the same setting: the same measure for `COc1cc(OC)c(NC(=O)c2ccc(Br)o2)cc1Cl`: “inactive”.
